The values that follow come from PubChem BioAssay (NCI).

Where “and” joins values, the source holds several entries; their conditions need not be identical. Identical values can stand only once. The panel holds about 83,000 compounds, 20% with a hit somewhere; the sample as a whole holds those more often.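 Interpretation: 100, growth as untreated; towards 0, rising growth inhibition; 0, no net growth; 0 to -100, cell death. Compounds scoring below 10 were considered active.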 Values without a mark were called inactive. Calls of active or inactive are those of the source.

Common to all, as to assay: NCI-60 one-dose screen, 48 h (100 = growth as untreated, 0 = no growth, -100 = all killed)
Conditions in all cases: 10 µM unless noted

Test [1] relates to HCT-15 colon.
Test [2] has as its system HT29 colon.
Test [3] has as its system SNB-75 CNS.
Test [4] relates to SNB-19 CNS.
Test [5] has as its system U251 CNS.
Test [6] deals with PC-3 prostate.
In test [7] the test system is SK-MEL-5 melanoma.
For test [8], the system named is UACC-62 melanoma.
The subject of test [9] is LOX IMVI melanoma.
Test [10] concerns SK-MEL-28 melanoma.
Test [11] deals with SK-MEL-2 melanoma.
The subject of test [12] is EKVX NSCLC.
Test [13] deals with SN12C renal.
For test [14], the system named is UO-31 renal.
The test system of test [15] is TK-10 renal.
Test [16] deals with CAKI-1 renal.
Test [17] deals with A498 renal.
Test [18] concerns CCRF-CEM leukemia.
In test [19] the test system is MOLT-4 leukemia.
Test [20] concerns ACHN renal.

Consider `CCN1CCN(CC(=O)Nc2nc3ccc(NCc4ccc(C)cc4)cc3s2)CC1`, for which the growth in test [1] was 1.79% (active); in [2], 14.5%; in [3] it was 91.6%; in test [4] it was 81.6%; in test [5] it was 60.2%; in [6], 56%. In addition, the growth in test [7] is 40.7%; in test [8], -57.1% (active); in test [9], -42.4% (active); in test [10], 53.4%; in test [11] it was 75.8%; in test [12] it was 72.6%. Also, the growth in test [13] was 63.3%; in test [14], 61.6%; in test [15] it was 93.6%; in test [16] it was 50.7%; in [17], 94%; in test [18], 55.8%. In addition, the growth in test [19] was 50.5%.

Consider `CCN1C(=O)N(c2ccccc2)C2NC(=S)N(/N=C/C=C/c3ccccc3)C21` (stereo not drawn), for which the growth in test [1] was 12.6%; in test [2] it was 4.84% (active); in [3] it was 35.5%; in [4] it was 22.6%; in test [5] it was 13.9%; in test [6] it was 14%. Further, the growth in test [7] was 3.14% (active); in test [8], 20%; in test [9], 14.8%; in test [10], 60.1%; in [11] it was 16.8%; in test [12], 23.2%. Also, the growth in [13] is 19.8%; in test [14], 35.5%; in test [15] it was 50.1%; in [20], 21.7%; in [16], 29.6%; in test [18], 3.8% (active). Moreover, in test [19], the growth was 8.35% (active).

For `CC1(C)C(N)=Nc2cc(OCCCN3Cc4ccc(OCCc5cn(CC(=O)N6CCC(CCN7CCCC7)CC6)nn5)cc4C3)c(OCC3CC3)cc21`, the growth in test [1] is 97.2%; in test [2] it was 74.2%; in test [3], 93.8%; in [4], 104%; in test [5], 97.7%; in test [6], 84.5%. Also, the growth in [7] was 103%; in test [8], 98.6%; in test [9], 100%; in test [10], 108%; in test [11] it was 109%; in [12] it was 101%. The growth in test [13] is 96.1%; in test [14], 90.8%; in [15], 100%; in [20], 103%; in test [16] it was 91.2%; in test [17] it was 104%. Further, the growth in test [19] was 99.9%.

In the case of `Nn1c(-c2ccc(Cl)cc2)nc2c(-c3ccc(Cl)cc3)nc3ccc(Cl)cc3c2c1=O`, the growth in [1] was 58.2%; in test [2], 7.88% (active); in test [3], -51.4% (active); in [4], 28.2%; in test [5], -63.5% (active); in test [6], 36.6%. In addition, the growth in test [7] was 52.5%; in [8] it was 30.3%; in [9] it was 20.2%; in test [10], -67.2% (active); in test [11], 73.3%; in test [12], 6.86% (active). The growth in test [13] is -3.15% (active); in test [14], -24.9% (active); in test [15] it was 0.823% (active); in [16] it was 14.7%; in [17], 21.3%; in test [18] it was -15.8% (active). The growth in [19] was 32.3%.

Consider `NC1=CC(=O)c2cccnc2C1=O`, for which the growth was 19.9% in [1]; 54.8% in test [2]; -81.2% (active) in [3]; 6.26% (active) in test [4]; -82% (active) in [5]; 15.4% in [6]. Besides, the growth in [7] is -97.8% (active); in test [8] it was -90.5% (active); in test [9], -74.3% (active); in test [10] it was -73.7% (active); in test [11], -46.6% (active); in [12], -20.8% (active). Moreover, the growth in test [13] is -85.2% (active); in test [14] it was -98.2% (active); in test [15], 94.3%; in [20], 5.89% (active); in [16], -69.4% (active); in test [17], 81.9%. In test [19], the growth was -46.4% (active).

For `O=C(/C=C/c1ccccc1)c1cccs1`, the growth is 95.1% and 95.5% in [1]; 99.8% and 90.7% in test [2]; 102% and 97.3% in test [3]; 93.6% and 104% in test [4]; 80.8% and 85.9% in test [5]; 90.8% and 103% in [6]. Besides, the growth in [7] is 101% and 100%; in test [8] it was 92.9% and 99.6%; in test [9], 82.1% and 64.5%; in test [10], 111% and 105%; in test [11], 105% and 107%; in [12], 97.6% and 94.7%. The growth in test [13] is 96.7% and 94.1%; in test [14], 88.9% and 94.1%; in [15] it was 95.5% and 103%; in test [20], 100% and 110%; in test [16] it was 99.9% and 93.7%; in test [18], 82.7%. Moreover, in test [19], the growth is 109% and 96%.

In the case of `O=C(O)C1C2CCC1C(O)C2` (stereo not drawn), the growth in test [1] was 106% and 103%; in test [2] it was 102%; in test [3] it was 101% and 92.9%; in test [4], 102% and 108%; in test [5], 94.6% and 99.6%; in test [6], 110% and 95.9%. In addition, the growth in test [7] is 101% and 110%; in test [8], 110% and 108%; in test [9], 95.4% and 95.5%; in test [10], 104% and 110%; in test [11], 97.7% and 95.5%; in test [12], 110%. Also, the growth in [13] was 104% and 102%; in test [14] it was 81.6% and 82%; in test [15], 93.1% and 98.2%; in test [20] it was 106% and 104%; in [16], 100% and 98.3%; in [18], 101% and 93.9%. Besides, in [19], the growth is 93.6% and 93.5%.
